Assay outcomes deposited in PubChem BioAssay by several laboratories.
GIRK2 activator – activators of NPY4-receptor-primed GIRK2 channels, summary, cell-based, HEK293, thallium flux. G protein-activated inward rectifier potassium channel 2 (Homo sapiens), P48051. HEK293 GIRK2/NPY4 cells, thallium flux fluorescence. activation (% efficacy), % for hits at 37.5 µM. 34,000 tested, under 10 active. AID 1259324, 2017;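 active = primary screen hit, no activity in plain HEK293 cells, and in GIRK2-only cells above 5% efficacy rising with concentration; inactive = the rest, including fluorescent compounds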;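 also: efficacy is normalized control-subtracted fluorescence 15 s after thallium addition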
Target sequence (P48051 whole entry, looked up): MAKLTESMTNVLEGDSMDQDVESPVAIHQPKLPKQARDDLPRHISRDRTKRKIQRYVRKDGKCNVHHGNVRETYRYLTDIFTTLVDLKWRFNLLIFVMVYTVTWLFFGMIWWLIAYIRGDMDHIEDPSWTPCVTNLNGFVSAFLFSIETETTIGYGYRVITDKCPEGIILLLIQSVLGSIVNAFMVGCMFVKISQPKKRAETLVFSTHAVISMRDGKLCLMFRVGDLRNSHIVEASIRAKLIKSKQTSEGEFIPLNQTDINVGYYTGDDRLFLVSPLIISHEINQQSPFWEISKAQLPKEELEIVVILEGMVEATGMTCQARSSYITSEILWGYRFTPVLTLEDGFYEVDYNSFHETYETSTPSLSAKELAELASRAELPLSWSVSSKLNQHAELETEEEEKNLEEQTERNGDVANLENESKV
GluA2 TARP mod – modulators of GluA2-stargazin AMPA receptor complexes, primary screen, cell-based, membrane potential dye. calls only at 30 µM. actives 3.5% (n = 40,000). Voltage-dependent calcium channel gamma-2 subunit (Mus musculus) + Glutamate receptor 2 …. AID 1259245, 2017. HEK293 GluA2+stargazin, membrane potential dye (FDSS), glutamate EC50; hits were called plate by plate, in both directions;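 active = any of four per-well response measures lying three or more SD from its plate-wide compound average, in either direction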
* = called active by the depositor; i = inactive; · = no result shown; + = active, no number; [ ] = dose if it differs, or a comment. The entries come from a sample that favours hits as a whole.

SMILES	GIRK2 activator	GluA2 TARP mod
COc1ccc(CCS(=O)(=O)Nc2ccc3c(c2)N(C(=O)c2ccco2)CC3)cc1	i	i
COC(=O)c1ccc(NC(=O)c2cc(=O)c(OC)co2)cc1	i	i
CC(=O)c1ccc(NC(=O)CSc2ncc(S(=O)(=O)c3ccc(Cl)s3)c(N)n2)cc1	i	i
COc1ccc(OC)c(S(=O)(=O)Nc2ccc3c(c2)N(S(=O)(=O)c2cccs2)CCC3)c1	i	+
CCCCOc1ccc(C(=O)NNC(=O)c2ccc(=O)n(Cc3ccccc3)c2)cc1	i	i
O=C(Nc1cc(-c2ccccc2)nn1CCO)c1ccsc1	i	i
COc1ccccc1CNc1nc2ccccc2nc1NS(=O)(=O)c1ccccc1	·	+
COc1cccc(CNC(=O)Cn2nc(-c3ccc(C)cc3C)ccc2=O)c1	i	i
COc1ccc(S(=O)(=O)CCC(=O)Nc2ccc3c4c(cccc24)CC3)cc1	i	i
Cc1ccc2nc(NC(=O)c3ccc(S(=O)(=O)C(C)C)cc3)sc2c1	·	+
COc1ccc(S(=O)(=O)Nc2ccc3c(c2)N(C(=O)C(C)(C)C)CC3)cc1	i	+
CC1(C)N=C(SCC(=O)Nc2ccc(F)cc2F)C(c2ccccc2)=N1	i	i
Cc1cc(C(=O)NCCn2ncc3c(N4CCOCC4)ncnc32)no1	·	i
COc1ccc(-c2nnc(NC(=O)c3ccn(C)n3)o2)cc1OC	i	i
O=C(COc1ccccc1C1CC(c2ccccc2)=NN1C(=O)c1ccccc1)N1CCOCC1 (stereo unspecified)	·	+
Nc1nc(SCC(=O)Nc2ccccc2)ncc1S(=O)(=O)c1ccc(Cl)s1	i	+
O=[N+]([O-])c1ccc(Nc2ccc(S(=O)(=O)Nc3nccs3)cc2)c([N+](=O)[O-])c1	14.0%*[18.8 µM]	i
O=C(NCCCn1cccc1)c1ccccc1C(F)(F)F	i	i
O=C(COc1ccccc1C1CC(c2cccs2)=NN1C(=O)c1ccccc1)N1CCCC1 (stereo unspecified)	·	i
O=C(Nc1ccc(F)c(Cl)c1)C(=O)NC1CCCCC1	i	i
CS(=O)(=O)c1ccc(CC(=O)N2CCN(c3nc4c(Cl)cccc4s3)CC2)cc1	·	i
Cc1ccccc1Cn1cc(C(=O)Nc2ccc(Cl)c([N+](=O)[O-])c2)ccc1=O	i	i
CCS(=O)(=O)Nc1ccc2c(c1)N(C(=O)C(C)(C)C)CC2	i	i
O=C(NCCOc1ccc(-c2ccco2)nn1)C(c1ccccc1)c1ccccc1	i	i
Cc1cn(C)nc1C(=O)Nc1nc2ccc(S(C)(=O)=O)cc2s1	i	+
SMILES	GIRK2 activator	GluA2 TARP mod
Cc1ccc(Nc2cc(C)nc(Nc3ccc(NC(=O)c4ccc5c(c4)OCO5)cc3)n2)cc1	·	i
CN(C)C(=O)Cc1ccc(NC(=O)Cc2ccc(Cl)cc2)cc1	i	i
COc1ccc(OC)c(S(=O)(=O)Nc2ccc3c(c2)N(S(C)(=O)=O)CCC3)c1	·	i
COc1coc(C(=O)Nc2nc3ccc(Cl)cc3s2)cc1=O	i	+
CNC(=O)CN1CCN(c2nccn2C)CC1	i	·
O=C(NCCCn1cccc1)c1c(F)cccc1F	i	+
COc1ccc(NC(=O)c2cc(=O)c(OC)co2)c(OC)c1	i	+
Cc1cc(-c2nnc(NC(=O)/C=C/c3ccccc3)o2)nn1C	i	i
O=C(NCC1COC2(CCCCC2)O1)c1cccc2ccccc12 (stereo unspecified)	i	i
COc1ccccc1CNC(=O)CSc1nc(=O)n(CC2CCCO2)c2c1CCC2 (stereo unspecified)	i	i
Cc1ccc(Cl)c2sc(N(CCN3CCOCC3)C(=O)c3ccc4c(c3)OCCO4)nc12	·	i
N#C/C(=C\c1cccs1)c1nc2ccccc2s1	·	+
COc1cc(/C=C/C(=O)Nc2nnc(-c3ccn(C)n3)o2)cc(OC)c1OC	i	+
COc1cccc(C(=O)Nc2nnc(-c3cc(C)nn3C)o2)c1OC	i	·
Cc1nn(C)cc1CN(C)C(=O)NC1CCCCC1	i	i
O=C(Nc1nc2ccc(Cl)cc2s1)c1cc(=O)c(OCc2ccc(F)cc2)co1	i	i
CCc1cccc2sc(N3CCN(C(=O)Cc4ccc(S(=O)(=O)CC)cc4)CC3)nc12	·	+
COc1cccc(C(CNS(=O)(=O)c2ccccc2[N+](=O)[O-])N2CCOCC2)c1 (stereo unspecified)	i	i
O=C(CCN1C(=O)c2ccccc2S1(=O)=O)Nc1ccc(S(=O)(=O)Nc2nccs2)cc1	i	i
COc1ccc(CCS(=O)(=O)Nc2ccc3c(c2)N(C(=O)C(C)(C)C)CC3)cc1	i	+
COc1ccc(-c2nnc(NC(=O)c3cc(C)nn3C)o2)cc1OC	i	+
COC(=O)c1ccc(C(=O)Nc2nnc(-c3cc(C)n(C)n3)o2)cc1	i	i
COC(=O)c1sccc1S(=O)(=O)Nc1ccc2c(c1)OCO2	·	i
O=C(NCC1CCN(C(=O)COc2ccccc2)CC1)C(=O)Nc1cc(F)ccc1F	i	i
CCCc1ccc(S(=O)(=O)Nc2ccc3c(c2)N(C(=O)C(C)(C)C)CC3)cc1	i	+
SMILES	GIRK2 activator	GluA2 TARP mod
O=C(NCCn1nc(-c2cccnc2)ccc1=O)c1cccs1	i	i
COc1ccc(S(=O)(=O)Nc2nc3ccccc3nc2NCCC2=CCCCC2)cc1	·	i
CN(C)C(=O)Cc1ccc(NC(=O)Nc2ccc(Cl)c(Cl)c2)cc1	i	+
Cc1ccc(C)c(OCC(O)Cn2c(C3CC(=O)N(c4cccc(F)c4)C3)nc3ccccc32)c1 (stereo unspecified)	i	i
CC1(C)N=C(SCC(=O)Nc2ccc(F)cc2F)C(c2ccc(Cl)cc2)=N1	i	+
Cc1nc2c(ccc3nc(NC(=O)c4cccc(S(=O)(=O)C(C)C)c4)sc32)s1	i	i
COc1cc(-c2nnc(NC(=O)c3cc(C)n(C)n3)o2)cc(OC)c1OC	i	+
N#C/C(=C\c1ccccc1)c1nc2ccccc2s1	·	i
CCn1nc(C(=O)Nc2nnc(-c3ccc(OC)cc3)o2)cc1C	i	·
COc1ccc(S(=O)(=O)Nc2ccc3c(c2)N(C(=O)C(C)(C)C)CC3)c(C)c1	i	i
COc1cc(C(=O)Nc2nnc(-c3cc(C)n(C)n3)o2)cc(OC)c1OC	i	+
O=C(NCc1ccc2c(c1)OCO2)c1nc(-c2cnccn2)no1	i	i
COc1ccccc1CCNC(=O)Cn1cnc(-c2cccs2)cc1=O	i	i
CC(C)S(=O)(=O)c1ccc(C(=O)Nc2nc3cc4c(cc3s2)OCCO4)cc1	i	i
Cc1ccc(CC(=O)N(CCCn2ccnc2)c2nc3ccccc3s2)c(C)c1	i	i
COc1ccc(S(=O)(=O)CC(=O)Nc2ccc3sccc3c2)cc1	i	i
Cc1cccc(NC(=O)COc2ncccn2)c1	i	·
Cc1ccc(C(=O)Nc2ccc(Nc3nc(C)cc(N4CCCCC4)n3)cc2)cc1	·	+
COc1cccc2cc(C(=O)Nc3nnc(-c4cc(C)nn4C)o3)oc12	i	+
O=C(Nc1cc(-c2ccccc2)nn1CCO)c1cccc(Cl)c1	i	+
Cc1ccc(CC(=O)N2CCNC(=O)C2C)c(C)c1 (stereo unspecified)	i	·
